Here are results for 20 compounds from PubChem BioAssay (EPA / NIEHS).

One may read the AC50 as the concentration giving half of the maximal activity seen.

The nature of assay [1]: ATG_M_32_CIS: Attagene CIS-FACTORIAL HepG2 Assay for M32 Transcription Factor (Internal Marker) (AID 2282949).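 Further: background control marker of the multiplexed CIS panel rather than a real target.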 Particulars: HepG2 Attagene cis-factorial M32 reporter, mRNA; actives raise or lower the signal. The essentials:
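Following 24 h chemical exposure of HepG2 cells transiently expressing cis-promoter reporter constructs, reporter transcript levels were determined by RT-PCR with fluorescent labelling and capillary electrophoresis, then fitted bidirectionally against DMSO.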

Assay [2] is described as follows: ATG_M_06_CIS: Attagene CIS-FACTORIAL HepG2 Assay for M06 Transcription Factor (Internal Marker) (AID 2282950). Particulars: HepG2 Attagene CIS-FACTORIAL M06 internal marker reporter; actives raise or lower the signal. The essentials:
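Steps: transfect HepG2 with multiplexed cis-element reporter constructs; dose chemical 24 h; extract RNA with DNase treatment; reverse-transcribe, PCR-amplify, 6-FAM label, HpaI digest; separate fragments by capillary electrophoresis. Activity fitted both directions versus DMSO.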

For assay [3], the target named is Hypoxia-inducible factor 1-alpha (Homo sapiens) (UniProt Q16665). The experiment in a line: ATG_HIF1a_CIS: Attagene CIS-FACTORIAL HepG2 Assay for human Hypoxia Inducible Factor 1 (HIF1A) (AID 2282951). Particulars: HepG2 Attagene cis-factorial HIF1a reporter transcription; actives raise or lower the signal. The essentials: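 Dosed 24 h, transfected HepG2 cells yielded total RNA whose reporter transcripts were RT-PCR-amplified and sized by capillary electrophoresis using fluorescent labelling; DMSO defined baseline, with gain and loss of signal both fitted.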

Assay [4] has as its target Hepatocyte nuclear factor 6 (Homo sapiens) (UniProt Q9UBC0). The experiment in a line: ATG_HNF6_CIS: Attagene CIS-FACTORIAL HepG2 Assay for human Hepatocyte Nuclear Factor 6 (HNF6) (AID 2282952). Conditions: HepG2 Attagene cis-factorial HNF6 reporter transcription; actives raise or lower the signal. The essentials: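 Cells are HepG2 carrying transiently transfected cis-promoter reporter units. Treatment lasts 24 h, after which reporter transcripts are reverse-transcribed, amplified, FAM-labelled and sized by capillary electrophoresis. DMSO serves as baseline.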

Assay [5] deals with Heat shock factor protein 1 (Homo sapiens) (UniProt Q00613). The experiment in a line: ATG_HSE_CIS: Attagene CIS-FACTORIAL HepG2 Assay for human Heat Shock Transcription Factor 1 (HSE) (AID 2282953). Particulars: HepG2 HSE cis-reporter, Attagene RNA transcription; actives raise or lower the signal. An outline of the steps:
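Cells were transfected with cis-element-driven reporter constructs, dosed for 24 h, then total RNA was reverse-transcribed and reporter cDNA amplified, FAM-labelled and digested with HpaI. Fragments were resolved by capillary electrophoresis; gain or loss was fitted against DMSO.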

Assay [6] is described as follows: ATG_MRE_CIS: Attagene CIS-FACTORIAL HepG2 Assay for human Metal Responsive Element (MRE) (AID 2282954). Particulars: HepG2 MRE cis-reporter transcription, Attagene multiplex; actives raise or lower the signal. The essentials: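 HepG2 cells transiently transfected with multiple cis-element reporter units measure endogenous MTF1-driven transcription. After 24 h compound exposure, reporter mRNA is quantified by RT-PCR with 6-FAM labelling, HpaI digestion and capillary electrophoresis; bidirectional fits versus DMSO.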

Assay [7] deals with Paired box protein Pax-6 (Homo sapiens) (UniProt P26367). Description: ATG_Pax6_CIS: Attagene CIS-FACTORIAL HepG2 Assay for human Paired Box 6 (PAX6) (AID 2282956). Conditions: HepG2 CIS-FACTORIAL PAX6 reporter transcription, RNA readout; actives raise or lower the signal. The essentials: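 After twenty-four hours of chemical exposure, transfected HepG2 cells are harvested for RNA. Cis-promoter reporter transcripts are amplified, fluorescently labelled and sized by capillary electrophoresis, with gain and loss of signal scored against DMSO.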

Assay [8] is described as follows: ATG_PXRE_CIS: Attagene CIS-FACTORIAL HepG2 Assay for human Pregnane X Receptor Element (PXRE) (AID 2282957). Particulars: HepG2 Attagene CIS-FACTORIAL PXRE reporter, mRNA; actives raise or lower the signal. The essentials:
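Multiplexed cis-reporter assay in transiently transfected human HepG2 cells; 24 h chemical exposure. Reporter transcripts quantified by RT-PCR with fluorescent labeling and capillary electrophoresis.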

Assay [9] is described as follows: ATG_PPRE_CIS: Attagene CIS-FACTORIAL HepG2 Assay for human Peroxisome Proliferator-activated Response Element (PPRE) (AID 2282958). Conditions: HepG2 PPRE cis-element reporter, Attagene transcription factor profiling; actives raise or lower the signal. The essentials:
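Measured endpoint: PPRE-controlled reporter mRNA, detected by RT-PCR and capillary electrophoresis fluorescence, from transiently transfected HepG2 cells 24 h after dosing. Curves fitted in both directions using DMSO baseline.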

Assay [10] is described as follows: ATG_PBREM_CIS: Attagene CIS-FACTORIAL HepG2 Assay for human Phenobarbital-responsive Enhancer Module (PBREM) (AID 2282955). Conditions: HepG2 PBREM cis-reporter, Attagene multiplexed transcription; actives raise or lower the signal. An outline of the steps: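 Transfected liver-derived HepG2 cells exposed 24 h; PBREM reporter transcript quantified via RT-PCR and capillary electrophoresis, with activity in either direction referenced to DMSO.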

A structure can be active in one record and inactive in another. Active and inactive are the calls of the source. How the source made its calls: active means hit-call score of the fitted dose curve at least 0.9, where 1 is the maximum; inactive means score below 0.9.

Sequence of Paired box protein Pax-6 (Homo sapiens) (P26367 whole entry, looked up): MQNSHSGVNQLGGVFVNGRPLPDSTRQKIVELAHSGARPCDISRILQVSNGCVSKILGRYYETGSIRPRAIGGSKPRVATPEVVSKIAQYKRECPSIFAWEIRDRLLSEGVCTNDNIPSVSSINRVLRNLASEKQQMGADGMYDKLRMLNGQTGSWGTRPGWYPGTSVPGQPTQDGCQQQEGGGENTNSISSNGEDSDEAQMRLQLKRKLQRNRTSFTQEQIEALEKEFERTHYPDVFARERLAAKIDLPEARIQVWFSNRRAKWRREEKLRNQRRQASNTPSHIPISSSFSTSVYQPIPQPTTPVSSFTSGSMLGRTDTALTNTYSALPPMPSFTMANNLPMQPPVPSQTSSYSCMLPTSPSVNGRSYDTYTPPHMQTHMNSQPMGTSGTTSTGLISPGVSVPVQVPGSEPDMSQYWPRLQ
Sequence of Heat shock factor protein 1 (Homo sapiens) (Q00613 whole entry, looked up, the tested form may be a part): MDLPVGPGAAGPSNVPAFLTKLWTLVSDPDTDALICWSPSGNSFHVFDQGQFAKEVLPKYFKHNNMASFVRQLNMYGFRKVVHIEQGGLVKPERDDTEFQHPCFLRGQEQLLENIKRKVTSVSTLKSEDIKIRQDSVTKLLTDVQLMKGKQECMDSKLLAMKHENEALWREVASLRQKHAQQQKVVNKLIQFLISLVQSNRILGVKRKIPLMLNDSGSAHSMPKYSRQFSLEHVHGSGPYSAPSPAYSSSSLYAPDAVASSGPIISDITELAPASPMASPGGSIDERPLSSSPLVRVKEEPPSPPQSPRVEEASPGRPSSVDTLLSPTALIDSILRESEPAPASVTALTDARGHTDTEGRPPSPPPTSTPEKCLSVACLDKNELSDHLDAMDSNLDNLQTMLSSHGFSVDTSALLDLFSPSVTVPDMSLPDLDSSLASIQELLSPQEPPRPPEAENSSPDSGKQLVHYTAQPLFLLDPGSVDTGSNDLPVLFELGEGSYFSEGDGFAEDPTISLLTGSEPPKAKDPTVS
Sequence of Hypoxia-inducible factor 1-alpha (Homo sapiens) (Q16665 whole entry, looked up): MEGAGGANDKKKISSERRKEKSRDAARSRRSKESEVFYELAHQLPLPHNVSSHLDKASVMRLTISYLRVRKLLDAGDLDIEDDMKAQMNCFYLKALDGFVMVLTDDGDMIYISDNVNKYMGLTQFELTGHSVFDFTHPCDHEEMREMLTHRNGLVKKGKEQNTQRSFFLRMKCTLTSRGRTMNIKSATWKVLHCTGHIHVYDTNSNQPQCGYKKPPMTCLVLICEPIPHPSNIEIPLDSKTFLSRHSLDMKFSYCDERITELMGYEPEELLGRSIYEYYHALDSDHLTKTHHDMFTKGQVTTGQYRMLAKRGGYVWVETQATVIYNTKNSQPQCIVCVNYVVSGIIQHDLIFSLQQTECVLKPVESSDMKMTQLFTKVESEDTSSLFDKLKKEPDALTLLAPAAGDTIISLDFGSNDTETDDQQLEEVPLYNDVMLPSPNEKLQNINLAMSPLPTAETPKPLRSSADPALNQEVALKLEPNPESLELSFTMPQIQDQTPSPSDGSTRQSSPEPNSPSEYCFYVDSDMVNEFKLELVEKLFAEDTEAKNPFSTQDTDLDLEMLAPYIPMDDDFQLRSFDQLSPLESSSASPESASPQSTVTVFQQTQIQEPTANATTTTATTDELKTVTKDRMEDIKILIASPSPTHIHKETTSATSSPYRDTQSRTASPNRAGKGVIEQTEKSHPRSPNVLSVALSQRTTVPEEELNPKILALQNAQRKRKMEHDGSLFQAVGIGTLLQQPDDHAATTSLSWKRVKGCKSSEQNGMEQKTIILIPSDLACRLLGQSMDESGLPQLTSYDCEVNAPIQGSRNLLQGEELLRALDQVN
Sequence of Hepatocyte nuclear factor 6 (Homo sapiens) (Q9UBC0 whole entry, looked up): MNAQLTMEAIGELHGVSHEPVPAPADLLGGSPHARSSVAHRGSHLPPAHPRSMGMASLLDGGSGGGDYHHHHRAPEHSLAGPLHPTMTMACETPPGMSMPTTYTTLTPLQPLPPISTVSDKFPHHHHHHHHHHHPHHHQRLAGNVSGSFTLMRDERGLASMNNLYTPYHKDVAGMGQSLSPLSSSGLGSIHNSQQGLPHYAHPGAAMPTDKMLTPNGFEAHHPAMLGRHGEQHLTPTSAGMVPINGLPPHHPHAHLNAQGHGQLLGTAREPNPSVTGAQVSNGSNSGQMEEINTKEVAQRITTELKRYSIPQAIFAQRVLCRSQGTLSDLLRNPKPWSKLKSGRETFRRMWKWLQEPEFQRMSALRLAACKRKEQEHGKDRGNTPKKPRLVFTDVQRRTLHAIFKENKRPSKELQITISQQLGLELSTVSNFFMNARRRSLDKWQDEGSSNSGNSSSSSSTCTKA

With `Clc1cc(C(Cl)(Cl)Cl)cnc1Cl`, the call in assay [1], in [2], in [4], in assay [5] and in [9] was inactive. In addition, the AC50 in assay [3] was 9 µM (active); in [6] it was 9.1 µM (active); in assay [7], 8.8 µM (active); in [8] it was 8.47 µM (active).

Consider `O=C(Cc1ccccc1)OCCc1ccccc1`, for which the outcome in assay [1], in assay [2], in assay [3], in [4], in assay [5] and in assay [6] was inactive. Moreover, the outcome in assay [7], in [8] and in [9] was inactive.

`CN(C1CCCCC1)C1CCCCC1`: the call in assay [1], in assay [2], in assay [3], in [4], in assay [5] and in assay [6] was inactive. In addition, the result in assay [7] and in assay [9] was inactive. The concentration at half-maximal activity (AC50) in [8] was 31.7 µM (active).

For the compound `CCC(C)(C#N)N=NC(C)(C#N)CC` (stereo not given), the compound was classed as inactive in assay [1], in assay [2], in assay [3], in assay [4], in assay [5] and in assay [6]. The compound was called inactive in [7] and in [9]. For the same compound, the AC50 in assay [8] was 22 µM (active).

`C=CCCl`: the call in [1], in assay [2], in [3], in assay [4], in assay [5] and in assay [6] was inactive. For the same compound, the compound was classed as inactive in [7] and in assay [9]. Moreover, the AC50 in assay [8] is 100 µM (active).

`C=C(C)[C@@H]1CC=C(C=O)CC1`: the call in assay [1], in assay [2], in [3], in assay [4], in [5] and in assay [7] was inactive. Besides, the outcome in [9] was inactive. Moreover, the AC50 is 85.2 µM (active) in assay [6] and 9.25 µM (active) in [8].

Turning to `O=c1nc(O)n(Cl)c(=O)n1Cl`, the compound was classed as inactive in assay [1], in [2], in assay [3], in assay [4], in assay [5] and in assay [6]. Besides, the compound was called inactive in [7] and in [8].

On to `COc1ccccc1N`, for which the result in assay [1], in assay [2], in assay [3], in assay [4], in [5] and in assay [6] was inactive. Besides, the result in assay [7] and in assay [8] was inactive. Also, the AC50 in assay [8] is 59.1 µM (active).

With `CC(C)N(C(=O)CCl)c1ccccc1`, the compound was classed as inactive in assay [1], in [2], in [4] and in assay [8]. Also, the AC50 in assay [3] is 8.65 µM (active); in assay [5] it was 52.4 µM (active); in assay [6] it was 44.6 µM (active); in [7] it was 53.6 µM (active).

Take `Fc1cccc(Cl)c1CCl`: the outcome in assay [1], in assay [2], in [3], in assay [4], in assay [6] and in [8] was inactive. The outcome in assay [9] was inactive. The AC50 in assay [5] was 159 µM (active); in assay [7], 73.9 µM (active).

As to `CC(C)CC(C)(c1ccc(O)cc1)c1ccc(O)cc1`, the compound was classed as inactive in assay [1], in [2], in [3] and in [4]. For the same compound, the AC50 is 17 µM (active) in [5]; 16.6 µM (active) in [6]; 17.2 µM (active) in assay [7]; 2.92 µM (active) in assay [8]; 15.3 µM (active) in [9].

In the case of `CCOP(=O)(OCC)SCCSCC`, the compound was classed as inactive in [1], in assay [2], in assay [3], in assay [4], in assay [5] and in assay [6]. Moreover, the call in assay [7] was inactive. Also, in assay [8], the AC50 was 57.2 µM (active).

For the compound `CN(C)c1ccc(N=O)cc1`, the call in assay [1], in assay [2], in assay [3], in assay [4], in assay [6] and in assay [7] was inactive. The compound was called inactive in assay [8] and in [9]. Further, the AC50 in assay [5] was 25.4 µM (active).

Take `Brc1ccc(Oc2c(Br)cc(Br)cc2Br)c(Br)c1`: the call in assay [1], in [2], in assay [3], in assay [4], in assay [5] and in assay [6] was inactive. Also, the compound was classed as inactive in assay [7], in assay [8] and in assay [9].

Take `c1ccc(-c2cccc(-c3ccccc3)c2)cc1`: the result in assay [1], in assay [2], in assay [3], in assay [4], in [5] and in [6] was inactive. Further, the compound was classed as inactive in [7]. Further, the AC50 in [8] was 11.3 µM (active).

With `Cc1cc(C(C)(C)c2ccc(O)c(C)c2)ccc1O`, the compound was called inactive in assay [1], in assay [2] and in [9]. Further, the AC50 in assay [3] is 30.3 µM (active); in assay [4], 93.9 µM (active); in assay [5], 39.5 µM (active); in assay [6] it was 50.6 µM (active); in assay [7], 50 µM (active); in assay [8], 1.7 µM (active).

Take `CC(C)(C)c1cc([N+](=O)[O-])cc(C(C)(C)C)c1O`: the result in assay [1], in assay [2], in assay [3], in assay [4], in assay [5] and in assay [7] was inactive. The AC50 was 42.4 µM (active) in [6], 4.23 µM (active) in assay [8] and 12.8 µM (active) in assay [9].

As for `CC1(C)[C@H](/C=C2\CCSC2=O)[C@@H]1C(=O)OCc1coc(Cc2ccccc2)c1`, the compound was called inactive in [1], in assay [2], in assay [4], in [5] and in assay [9]. For the same compound, the AC50 in assay [3] is 12.9 µM (active); in [10], 313 nM (active); in assay [7], 11.1 µM (active).

Take `Cc1c([N+](=O)[O-])c(C)c([N+](=O)[O-])c(C(C)(C)C)c1[N+](=O)[O-]`: the compound was classed as inactive in [1], in [2], in assay [3], in [4], in assay [10] and in [7]. In addition, the call in assay [9] was inactive. Moreover, the AC50 in assay [6] is 64.1 µM (active); in assay [8], 1.54 µM (active).

On to `CCOP(=S)(OCC)SCSc1cc(Cl)ccc1Cl`, for which the compound was called inactive in [1], in assay [2], in assay [3], in [4], in assay [5] and in assay [10]. The compound was called inactive in assay [7], in assay [8] and in [9].
